Source: PubChem BioAssay AID624296 (National Center for Advancing Translational Sciences (NCATS), 2012)
The campaign covered roughly 350,000 compounds. About 9,900 (2.8%) were called active. Inconclusive results (about 15%) are left out. Many of the other results were omitted from the sample, so actives are more common in it than they were. Unmarked numbers belong to inactive results. The call rests on the fitted dose curve; in most records, active means well fitted activation curve with a large enough effect; inconclusive means small, poorly fitted or top-dose-only effect; inactive means no such curve, though single readings can be large or run the other way.

Experiment: A quantitative high throughput screen for small molecules that induce DNA re-replication in MCF 10a normal breast cells. Further: nearly all actives have a fitted effect of over 50% in size. On activity, positive = re-replication: % of control where 0% means no effect.
Details: MCF 10A DNA re-replication, Hoechst nuclear intensity, 48 h; series mostly up to 46.1 µM; activity, positive = re-replication: at the top concentration
Potency means the concentration at half of the fitted maximal effect.

Question: Which “activity, positive = re-replication” value does the source give for `O=C(COC(=O)c1ccc(Br)o1)NC12CC3CC(CC(C3)C1)C2` here?
Answer: The value was 2.1%.

Question: Which “activity, positive = re-replication” value does the source give for `Cc1ccccc1N1CCN(S(=O)(=O)c2ccc3ccccc3c2)CC1` here?
Answer: The value was 17.8%.

Question: For `CCOc1cc(/C=C(\C#N)c2nc(-c3cccs3)c(NC(C)=O)s2)ccc1O`, which Potency is on record?
Answer: Its Potency is 5.8 µM (active).

Question: Which “activity, positive = re-replication” value does the source give for `COc1ccc(CNC(=O)COC(=O)c2c(C)nn(-c3ccccc3)c2C)cc1OC` here?
Answer: The value was -1.39%.

Question: Which Potency does the source give for `CCS(=O)(=O)C1=NSC2=NC(=O)/C(=C\c3cc(C)n(-c4cccc(OC)c4)c3C)C(=N)N21` here?
Answer: The Potency was 5.8 µM (active).

Question: For `COc1ccc2nc(N3CCCC(O)C3)c(C#N)cc2c1` (configuration not stated), which “activity, positive = re-replication” value is on record?
Answer: Its value is 6.88%.

Question: For `CC1C(C)N(C(=O)CCl)c2ccccc2N1C(=O)CCl` (configuration not stated), which Potency is on record?
Answer: The Potency was 7.31 µM (active).

Question: With `CCOC(=O)c1ccccc1NC(=O)COC(=O)C(Cc1c[nH]c2ccccc12)NC(C)=O` (configuration not stated) as the compound, how does the “activity, positive = re-replication” value read?
Answer: The value was 0.288%.

Question: With `O=C1NCC(Nc2ccccc2)C(=O)N1` (configuration not stated) as the compound, how does the “activity, positive = re-replication” value read?
Answer: The value was -0.53%.

Question: Which “activity, positive = re-replication” value does the source give for `COc1ccc(OCCCON2C(=O)c3ccccc3C2=O)cc1` here?
Answer: Its value is 0.15%.

Question: Which Potency does the source give for `Cc1nc2cc(C(F)(F)F)ccc2n1CCNc1nc(-c2cc(Cl)c(N)c(Cl)c2)cs1` here?
Answer: Its Potency is 23.1 µM (active).

Question: Which “activity, positive = re-replication” value does the source give for `Cc1ccc(OCC(=O)N2CCN(S(=O)(=O)c3ccc(Cl)s3)CC2)cc1C` here?
Answer: Its value is 3.45%.

Question: Which “activity, positive = re-replication” value does the source give for `O=C(CN1C(=O)NC2(CCOc3ccccc32)C1=O)Nc1cccc([N+](=O)[O-])c1` (configuration not stated) here?
Answer: Its value is -0.599%.

Question: For `O=C1OC[C@@H]2CCCN2C(=O)[C@H](CC(=O)N(CCO)Cc2ccccc2)C/C=C\CC[C@@H]1Cc1ccc(F)cc1`, which “activity, positive = re-replication” value is on record?
Answer: Its value is 2.42%.

Question: For `O=C(c1ccc(S(=O)(=O)NCc2ccco2)cc1)N1CCN(c2ccccc2)CC1`, which “activity, positive = re-replication” value is on record?
Answer: The value was 3.64%.

Question: Which “activity, positive = re-replication” value does the source give for `CC1(C)C[C@H]2C3=CCC4[C@@]5(C)CC[C@H](O)[C@](C)(CO)C5CC[C@@]4(C)[C@]3(C)C[C@@H](O)[C@@]2(CO)[C@@H](O)[C@@H]1O` (some centres not stated) here?
Answer: The value was 0.808%.

Question: Which “activity, positive = re-replication” value does the source give for `O=C(Nc1ccn(CCCNCc2ccc3[nH]ccc3c2)c(=O)n1)OCc1ccccc1` here?
Answer: Its value is -1.3%.

Question: Which “activity, positive = re-replication” value does the source give for `COc1ccc(NC(=O)CN(C)C(=O)c2cc(C3CC3)nn2-c2ccccc2)cc1` here?
Answer: Its value is 0.411%.

Question: For `NCCN1CCN2C(=O)CN(C(=O)c3ccccc3)CC12` (configuration not stated), which “activity, positive = re-replication” value is on record?
Answer: Its value is 0.947%.

Question: For `CCOc1cc(/C=C/C(=O)OCC(=O)NCCN2C(=O)CSC2=O)ccc1OCC(C)C`, which “activity, positive = re-replication” value is on record?
Answer: The value was -2.28%.

Question: With `COc1ccc(C(CNC(=O)c2cccc(S(=O)(=O)Nc3ccc(Br)cc3)c2)N(C)C)cc1` (configuration not stated) as the compound, how does the “activity, positive = re-replication” value read?
Answer: The value was 0.244%.

Question: With `COc1ccccc1N1CC(C(=O)Nc2ccc(S(=O)(=O)N3CCOCC3)cc2)CC1=O` (configuration not stated) as the compound, how does the “activity, positive = re-replication” value read?
Answer: Its value is -0.803%.

Question: Which “activity, positive = re-replication” value does the source give for `NC(=O)c1ccc(N2CCCC2)nc1` here?
Answer: Its value is -25.7%.

Question: With `COc1ccc(C(=O)N(C)Cc2ccc(OC)c(OC)c2OC)cc1S(=O)(=O)N1CCOCC1` as the compound, how does the “activity, positive = re-replication” value read?
Answer: Its value is -7.11%.

Question: With `Cc1cccc(NC(=O)CN2C(=O)c3ccccc3C2=O)c1C` as the compound, how does the “activity, positive = re-replication” value read?
Answer: The value was 14.4%.

Question: With `COC(C/C=C/C(=O)[C@@H](C)OCc1ccccc1)OC` as the compound, how does the Potency read?
Answer: Its Potency is 18.4 µM (active).

Question: With `COc1ccc(Cl)cc1C=CC=NNC(=O)c1ccncc1` as the compound, how does the “activity, positive = re-replication” value read?
Answer: Its value is 0.633%.
